# For some of these results: Entries with a potency or affinity are not part of this list.
# Columns and labels:
# Set-up in all cases: scale not given: direction of the effect not stated beside the values
# [1] = molecular target: Protein translocase subunit SecA (Escherichia coli (strain K12)) (UniProt P10408); assay: Assay to Identify E. coli SecA ATPase Inhibitors; assay type: functional; settings: 30 µM
# [2] = molecular target: T1, Ubiquitin-activating enzyme e1, putative (Leishmania donovani (strain BPK282A1)) (UniProt E9BSI1); assay: Leishmania donovani Ubiquitin Activating Enzyme (LdE1); assay type: functional; settings: 30 µM
# T1 sequence (whole entry): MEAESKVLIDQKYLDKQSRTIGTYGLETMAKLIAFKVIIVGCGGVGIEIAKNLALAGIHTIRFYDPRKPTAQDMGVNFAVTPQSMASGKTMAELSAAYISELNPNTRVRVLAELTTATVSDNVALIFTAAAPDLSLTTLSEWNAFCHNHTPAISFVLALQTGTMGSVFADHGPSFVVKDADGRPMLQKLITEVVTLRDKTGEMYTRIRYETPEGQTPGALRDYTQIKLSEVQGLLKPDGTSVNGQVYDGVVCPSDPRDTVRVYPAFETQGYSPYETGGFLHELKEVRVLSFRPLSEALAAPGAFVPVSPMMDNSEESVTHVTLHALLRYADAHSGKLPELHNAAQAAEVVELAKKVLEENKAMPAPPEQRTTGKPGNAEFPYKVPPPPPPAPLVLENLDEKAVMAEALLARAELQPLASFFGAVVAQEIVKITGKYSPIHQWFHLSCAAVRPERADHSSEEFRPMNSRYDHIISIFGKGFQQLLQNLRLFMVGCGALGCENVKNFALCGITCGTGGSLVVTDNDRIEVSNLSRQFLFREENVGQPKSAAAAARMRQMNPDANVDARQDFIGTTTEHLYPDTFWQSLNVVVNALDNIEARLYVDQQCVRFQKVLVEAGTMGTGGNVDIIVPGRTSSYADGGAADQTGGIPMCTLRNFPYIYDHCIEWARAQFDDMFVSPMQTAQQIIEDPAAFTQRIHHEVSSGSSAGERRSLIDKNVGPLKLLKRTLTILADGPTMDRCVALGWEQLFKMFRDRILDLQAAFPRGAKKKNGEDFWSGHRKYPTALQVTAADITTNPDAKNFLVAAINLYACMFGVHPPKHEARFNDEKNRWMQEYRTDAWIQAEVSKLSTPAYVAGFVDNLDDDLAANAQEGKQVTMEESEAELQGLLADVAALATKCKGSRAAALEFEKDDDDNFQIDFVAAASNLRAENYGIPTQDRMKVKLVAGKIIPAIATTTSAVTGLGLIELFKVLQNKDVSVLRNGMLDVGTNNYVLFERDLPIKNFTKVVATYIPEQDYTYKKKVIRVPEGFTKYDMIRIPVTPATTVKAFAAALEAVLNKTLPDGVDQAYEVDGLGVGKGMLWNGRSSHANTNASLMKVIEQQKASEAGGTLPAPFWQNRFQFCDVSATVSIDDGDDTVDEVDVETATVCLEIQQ
# [3] = molecular target: T2, Aspartate--tRNA(Asp/Asn) ligase (Mycobacterium tuberculosis (strain ATCC 25618 / H37Rv)) (UniProt P9WFW3); assay: Assay for Asp RNA synthetase-1 from Mycobacterium tuberculosis; assay type: functional; settings: 30 µM; also: in the data most compounds retested in dose-response had high values
# T2 sequence (whole entry): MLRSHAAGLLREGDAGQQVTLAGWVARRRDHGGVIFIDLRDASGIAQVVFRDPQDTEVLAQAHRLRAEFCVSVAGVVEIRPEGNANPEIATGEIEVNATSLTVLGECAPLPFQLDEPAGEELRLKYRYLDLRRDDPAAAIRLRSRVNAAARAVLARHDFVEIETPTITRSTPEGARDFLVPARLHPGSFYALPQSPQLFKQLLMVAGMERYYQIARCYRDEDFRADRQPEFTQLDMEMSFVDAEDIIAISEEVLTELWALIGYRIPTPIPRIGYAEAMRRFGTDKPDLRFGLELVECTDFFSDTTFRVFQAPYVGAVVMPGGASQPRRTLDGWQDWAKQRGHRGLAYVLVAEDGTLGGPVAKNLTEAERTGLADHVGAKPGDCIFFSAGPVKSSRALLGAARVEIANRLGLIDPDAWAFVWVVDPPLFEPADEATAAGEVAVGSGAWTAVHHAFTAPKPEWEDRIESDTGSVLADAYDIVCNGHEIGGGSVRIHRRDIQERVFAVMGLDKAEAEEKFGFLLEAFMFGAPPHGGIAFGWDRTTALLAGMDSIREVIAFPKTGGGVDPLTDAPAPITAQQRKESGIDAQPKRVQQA
# [4] = molecular target: AMP-activated protein kinase, AMPK (Homo sapiens) (UniProt P54646+O43741+P54619+Q9UGJ0+Q9Y478+Q13131+Q9UGI9); assay: AMP-dependent Kinase enzyme assay. An in vitro enzyme assay that detects ADP turnover that is directly proportional to AMPK activity. This uses naive AMPK that is activated during the assay with MK-8722; assay type: functional; settings: 30 µM
# [5] = molecular target: Sialic acid-binding Ig-like lectin 9 (Homo sapiens) (UniProt Q9Y336); assay: Hs-Siglec9 ALPHAscreen SOP 20170721; settings: 10 µM
# [6] = system: Trypanosoma cruzi; assay: Trypanosoma cruzi phosphomannomutase and mannose-1-phosphate guanylyltransferase assay; assay type: functional; settings: 10 µM
# [7] = molecular target: T3, Arginase-2, mitochondrial (Homo sapiens) (UniProt P78540); assay: in vitro enzyme assay to detect the production of urea directly proportional to the activity of Arginase II; assay type: functional; settings: 33.3 µM; also: in the data most compounds retested in dose-response had high values
# T3 sequence (whole entry): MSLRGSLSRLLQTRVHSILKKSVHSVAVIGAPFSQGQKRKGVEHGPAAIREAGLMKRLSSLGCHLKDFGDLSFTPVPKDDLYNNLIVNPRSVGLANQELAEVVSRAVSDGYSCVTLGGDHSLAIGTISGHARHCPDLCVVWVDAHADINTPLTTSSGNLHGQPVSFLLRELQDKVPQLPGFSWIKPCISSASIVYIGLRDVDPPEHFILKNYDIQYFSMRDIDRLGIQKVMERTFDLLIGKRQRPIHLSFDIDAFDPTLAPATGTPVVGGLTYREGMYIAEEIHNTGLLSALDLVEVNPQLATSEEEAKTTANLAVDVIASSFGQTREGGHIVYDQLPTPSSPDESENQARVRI
# [8] = molecular target: T4, Proteasome subunit beta (Trypanosoma cruzi) (UniProt O96673); assay: Trypanosoma cruzi proteasome chymotrypsin-like activity (TcProtChymo) assay.; also: in the data most compounds retested in dose-response had high values; assay type: functional; settings: 9.37 µM
# T4 sequence (whole entry): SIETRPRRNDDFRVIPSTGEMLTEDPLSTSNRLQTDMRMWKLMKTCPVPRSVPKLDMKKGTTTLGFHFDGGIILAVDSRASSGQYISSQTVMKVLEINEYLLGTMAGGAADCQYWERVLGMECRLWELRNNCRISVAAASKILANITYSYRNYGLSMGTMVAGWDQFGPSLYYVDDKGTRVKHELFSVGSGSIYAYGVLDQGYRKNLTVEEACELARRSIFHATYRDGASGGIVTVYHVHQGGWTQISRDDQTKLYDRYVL
# [9] = species on record: Homo sapiens; assay: To identify inhibition of the IFN signalling (Jak-Stat) pathway via expression of an eGFP reporter gene under the control of an IFN-stimulated response element (ISRE) containing MxA promoter.; assay type: functional; settings: 30 µM
# [10] = molecular target: Shiga toxin 2 (Escherichia coli O157:H7) (UniProt P09385+P09386); assay: E. coli 0.157:H7 Shiga Toxin SOP - stx2 screening assay; assay type: functional; settings: 30 µM
# [11] = molecular target: T5, Tyrosyl-tRNA synthetase, putative (Trypanosoma cruzi (strain CL Brener)) (UniProt Q4DSP6); assay: Trypanosoma cruzi tyrosyl tRNA synthetase (TcYRS) _High Tyrosine SOP; assay type: functional; settings: 30 µM; also: in the data most compounds retested in dose-response had high values
# T5 sequence (whole entry): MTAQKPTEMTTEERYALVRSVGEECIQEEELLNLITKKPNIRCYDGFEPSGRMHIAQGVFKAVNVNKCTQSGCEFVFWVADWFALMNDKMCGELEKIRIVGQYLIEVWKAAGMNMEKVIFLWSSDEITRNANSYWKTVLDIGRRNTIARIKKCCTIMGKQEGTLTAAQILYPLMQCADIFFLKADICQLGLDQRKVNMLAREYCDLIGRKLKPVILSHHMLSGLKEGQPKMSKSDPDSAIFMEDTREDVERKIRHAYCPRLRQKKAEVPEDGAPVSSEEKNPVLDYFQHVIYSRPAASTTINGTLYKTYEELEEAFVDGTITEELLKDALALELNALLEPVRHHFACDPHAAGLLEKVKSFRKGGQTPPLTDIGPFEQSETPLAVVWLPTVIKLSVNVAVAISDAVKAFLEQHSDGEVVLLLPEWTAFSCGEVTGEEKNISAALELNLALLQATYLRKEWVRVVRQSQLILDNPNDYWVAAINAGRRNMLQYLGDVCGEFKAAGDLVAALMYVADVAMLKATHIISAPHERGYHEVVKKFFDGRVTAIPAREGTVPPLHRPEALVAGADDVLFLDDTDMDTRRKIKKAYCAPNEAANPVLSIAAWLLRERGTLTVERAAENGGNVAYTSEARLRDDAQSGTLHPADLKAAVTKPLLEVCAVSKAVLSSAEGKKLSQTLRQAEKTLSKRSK
# [12] = molecular target: T5, Tyrosyl-tRNA synthetase, putative (Trypanosoma cruzi (strain CL Brener)); assay: Trypanosoma cruzi tyrosyl tRNA synthetase (TcYRS) SOP; assay type: functional; settings: 30 µM
# [13] = molecular target: Chromo domain-containing protein 1 (Saccharomyces cerevisiae (strain ATCC 204508 / S288c) (Baker's yeast)) (UniProt P32657); assay: ScCHD-1 Enzyme Inhibition Assay; assay type: functional; settings: 30 µM; also: in the data most compounds retested in dose-response had high values
# Sequence of Chromo domain-containing protein 1 (Saccharomyces cerevisiae (strain ATCC 204508 / S288c) (Baker's yeast)) (P32657 whole entry, the tested form may be a part): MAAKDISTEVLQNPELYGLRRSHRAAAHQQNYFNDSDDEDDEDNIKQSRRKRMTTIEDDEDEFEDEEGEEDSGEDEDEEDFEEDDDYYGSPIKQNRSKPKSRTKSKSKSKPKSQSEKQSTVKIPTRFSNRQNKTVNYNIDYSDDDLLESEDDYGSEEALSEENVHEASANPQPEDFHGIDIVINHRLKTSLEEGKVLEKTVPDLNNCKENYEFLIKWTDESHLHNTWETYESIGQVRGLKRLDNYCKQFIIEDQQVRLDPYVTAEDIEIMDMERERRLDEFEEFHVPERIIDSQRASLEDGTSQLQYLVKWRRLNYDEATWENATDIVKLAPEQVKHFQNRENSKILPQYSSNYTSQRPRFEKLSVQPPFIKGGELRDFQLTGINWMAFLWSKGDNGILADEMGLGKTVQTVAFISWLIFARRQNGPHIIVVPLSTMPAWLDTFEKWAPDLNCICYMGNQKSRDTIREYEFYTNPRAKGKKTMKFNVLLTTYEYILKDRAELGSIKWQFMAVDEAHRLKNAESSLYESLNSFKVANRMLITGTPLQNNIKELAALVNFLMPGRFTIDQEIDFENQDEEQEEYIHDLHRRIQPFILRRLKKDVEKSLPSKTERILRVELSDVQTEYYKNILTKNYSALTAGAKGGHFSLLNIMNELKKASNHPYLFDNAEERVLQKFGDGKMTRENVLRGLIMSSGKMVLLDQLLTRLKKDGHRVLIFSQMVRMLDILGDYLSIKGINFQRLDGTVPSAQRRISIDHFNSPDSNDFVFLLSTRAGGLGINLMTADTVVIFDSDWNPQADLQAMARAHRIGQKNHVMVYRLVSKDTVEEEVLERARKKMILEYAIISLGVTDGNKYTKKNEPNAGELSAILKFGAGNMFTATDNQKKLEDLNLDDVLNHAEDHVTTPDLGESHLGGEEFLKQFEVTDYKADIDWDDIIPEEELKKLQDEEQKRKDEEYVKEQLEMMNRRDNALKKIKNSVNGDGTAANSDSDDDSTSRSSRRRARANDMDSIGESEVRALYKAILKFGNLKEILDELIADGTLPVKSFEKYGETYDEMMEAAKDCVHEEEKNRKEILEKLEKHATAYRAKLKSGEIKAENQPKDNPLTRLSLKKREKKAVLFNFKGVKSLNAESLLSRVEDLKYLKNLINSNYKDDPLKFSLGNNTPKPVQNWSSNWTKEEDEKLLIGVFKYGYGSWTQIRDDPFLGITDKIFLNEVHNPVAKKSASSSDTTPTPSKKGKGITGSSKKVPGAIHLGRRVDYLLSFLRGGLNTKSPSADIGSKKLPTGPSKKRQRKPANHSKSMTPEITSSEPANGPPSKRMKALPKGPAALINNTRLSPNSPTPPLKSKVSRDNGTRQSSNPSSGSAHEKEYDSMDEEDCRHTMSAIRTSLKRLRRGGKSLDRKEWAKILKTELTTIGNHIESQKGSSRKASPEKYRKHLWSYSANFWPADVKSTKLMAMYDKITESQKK
# Sequence of Protein translocase subunit SecA (Escherichia coli (strain K12)) (P10408 whole entry): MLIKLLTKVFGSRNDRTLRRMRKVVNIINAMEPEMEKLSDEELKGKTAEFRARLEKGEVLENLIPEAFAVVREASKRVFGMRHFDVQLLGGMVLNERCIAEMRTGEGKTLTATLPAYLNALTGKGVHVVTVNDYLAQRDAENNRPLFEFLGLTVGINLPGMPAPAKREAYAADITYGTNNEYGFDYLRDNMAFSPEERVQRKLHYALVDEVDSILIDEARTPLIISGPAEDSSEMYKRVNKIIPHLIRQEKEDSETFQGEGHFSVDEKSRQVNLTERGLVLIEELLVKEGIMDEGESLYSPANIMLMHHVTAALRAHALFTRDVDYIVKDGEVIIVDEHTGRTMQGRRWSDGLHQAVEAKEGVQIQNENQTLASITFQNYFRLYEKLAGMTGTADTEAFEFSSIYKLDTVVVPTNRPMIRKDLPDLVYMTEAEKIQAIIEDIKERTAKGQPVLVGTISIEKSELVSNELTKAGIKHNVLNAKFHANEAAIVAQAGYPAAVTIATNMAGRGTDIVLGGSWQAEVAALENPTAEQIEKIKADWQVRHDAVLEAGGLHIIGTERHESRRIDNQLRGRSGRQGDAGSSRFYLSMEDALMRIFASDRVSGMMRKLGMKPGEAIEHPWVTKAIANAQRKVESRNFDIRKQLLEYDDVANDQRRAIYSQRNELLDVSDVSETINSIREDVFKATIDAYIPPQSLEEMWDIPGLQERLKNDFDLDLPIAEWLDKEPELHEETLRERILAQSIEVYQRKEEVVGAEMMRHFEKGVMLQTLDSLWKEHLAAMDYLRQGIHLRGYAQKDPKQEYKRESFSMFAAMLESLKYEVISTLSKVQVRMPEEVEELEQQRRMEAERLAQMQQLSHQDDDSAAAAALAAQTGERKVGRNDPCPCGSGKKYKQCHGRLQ
# Sequence of Sialic acid-binding Ig-like lectin 9 (Homo sapiens) (Q9Y336 whole entry): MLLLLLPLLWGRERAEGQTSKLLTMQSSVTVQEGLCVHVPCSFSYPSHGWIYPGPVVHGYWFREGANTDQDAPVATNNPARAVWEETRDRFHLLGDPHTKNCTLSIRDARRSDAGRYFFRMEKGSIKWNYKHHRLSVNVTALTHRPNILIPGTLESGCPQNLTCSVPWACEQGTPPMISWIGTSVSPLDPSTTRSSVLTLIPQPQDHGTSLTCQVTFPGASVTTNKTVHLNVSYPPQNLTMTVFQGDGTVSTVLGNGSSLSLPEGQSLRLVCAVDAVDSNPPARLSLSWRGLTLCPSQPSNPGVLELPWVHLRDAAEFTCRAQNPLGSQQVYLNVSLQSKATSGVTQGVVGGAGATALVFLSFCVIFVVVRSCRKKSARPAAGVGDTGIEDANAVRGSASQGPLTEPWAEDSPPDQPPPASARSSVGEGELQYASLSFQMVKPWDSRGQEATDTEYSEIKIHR
SMILES,Percent Effect [1] [%],Percent Effect [2] [%],Percent Effect [3] [%],Percent Effect [4] [%],Percent Effect [5] [%],Percent Effect [6] [%],Percent Effect [7] [%],Percent Effect [8] [%],Percent Effect [9] [%],Percent Effect [10] [%],Percent Effect [11] [%],Percent Effect [12] [%],Percent Effect [13] [%]
COc1ccccc1C1SCC(=O)Nc2n[nH]cc21 (stereo unspecified),-5.34,5.26,6.47,16.6,-1.26,-2.63,15.4,12.6,-13.4,5.55,3.19,2.6,-2.61
c1ccc(CN2CCC3(CC2)CCN(Cc2cccs2)C3)nc1,-3.68,11.7,1.23,–,-8.25,-1.31,-0.457,6.61,-11.1,-13.1,8.7,-12.5,-12
CN1CCN(Cc2ccoc2)Cc2cccnc21,-4.57,-14.3,3.07,–,-3.94,-5.16,4.45,-0.265,0.714,-8.68,5.79,-15.4,3.94
CC(C)c1nccc([C@H]2C[C@@H]3CCN(Cc4ccoc4)C[C@H]3O2)n1,-3.97,-6.49,-4.77,–,-2.81,6.13,-6.48,16.7,-14.2,3.27,5.79,0,-1.73
O=C1CO[C@@H]2CN(Cc3cccs3)C[C@H]2N1Cc1ccncc1,-2.47,14.3,9.56,–,-8.26,-2.63,10.9,21.8,-2.63,-17.5,12.1,10.3,3.61
NCC1[C@H]2CN(CCc3ccccc3)C[C@@H]12 (stereo partly specified),-7.01,14.3,2.14,–,-1.73,-4.5,-1.37,11.1,15.4,-0.684,6.76,0,-10.2
CCC(O)CN1CCN(C(=O)Cc2cc(Cl)ccc2OC)CC1 (stereo unspecified),1.11,13,-1.9,–,12.1,-1.31,-3.89,4.04,13.4,-9.78,4.9,21.2,-7
CNCCc1nc2cc(Cl)ccc2[nH]1,-7.19,0,0.126,1.26,-5.75,-7.11,-3.65,5.58,5.87,–,-4.92,-6.17,0.639
O=C(C1CC(=O)N(c2ccccc2Br)C1)N1CCC2(CC1)OCCO2 (stereo unspecified),-3.76,-10.7,2.47,-5.79,-2.82,-3.21,2.6,11.2,0.465,–,1.64,8.64,-2.41
NC(=O)CN1CCCN(C(=O)Cc2ccc(F)c(Br)c2)CC1,-6.33,10.7,-0.338,–,-0.341,-3.61,-0.444,12.6,-6.89,-17.2,4.74,7.69,-9.76

# From ChEMBL document CHEMBL3988442, “University of Dundee, Small-Polar-MMV Screening Library” (2021)
